In publication PMC4336329 (PLoS ONE, 2015):
About 2,200 (0.71%) of roughly 310,000 compounds showed an effect of 50% or more. The effect is printed as a negative number. What follows is part of a selection rich in strong results, with near analogues and random picks from the rest.

Target: human ether-à-go-go-related gene (hERG) potassium channel (human, UniProt Q12809)
Test: primary screen, population patch clamp on CHO cells stably expressing hERG; higher = less effect of the substance
Method: Briefly, Chinese hamster ovary (CHO) cells stably expressing the hERG channel were dislodged from tissue culture flasks and dispensed into PPC plates. […] During the recording, background leak currents were estimated by a 100 ms step to -80 mV from an initial holding potential of -70 mV and subtracted from the subsequent current measurement. The campaign was conducted in two phases using slight differences in recording protocol. In the first phase, the initial voltage pulse used a 100 ms step to -30 mV from a holding potential of -70 mV, a 2 s conditioning step to +25 mV, and a 2 s test step to -30 mV. During the second phase of the screen, the potential during the conditioning step was raised to +45 mV. In both phases of the campaign, a secondary voltage pulse was applied using the same parameters as the second phase initial pulse. The initial and secondary pulses were applied in the absence of compound, and upon application of 1 μM and 10 μM test concentrations. Small molecule effects on hERG current density were quantified by […].

human ether-à-go-go-related gene (hERG) potassium channel, sequence (Q12809 whole entry, looked up): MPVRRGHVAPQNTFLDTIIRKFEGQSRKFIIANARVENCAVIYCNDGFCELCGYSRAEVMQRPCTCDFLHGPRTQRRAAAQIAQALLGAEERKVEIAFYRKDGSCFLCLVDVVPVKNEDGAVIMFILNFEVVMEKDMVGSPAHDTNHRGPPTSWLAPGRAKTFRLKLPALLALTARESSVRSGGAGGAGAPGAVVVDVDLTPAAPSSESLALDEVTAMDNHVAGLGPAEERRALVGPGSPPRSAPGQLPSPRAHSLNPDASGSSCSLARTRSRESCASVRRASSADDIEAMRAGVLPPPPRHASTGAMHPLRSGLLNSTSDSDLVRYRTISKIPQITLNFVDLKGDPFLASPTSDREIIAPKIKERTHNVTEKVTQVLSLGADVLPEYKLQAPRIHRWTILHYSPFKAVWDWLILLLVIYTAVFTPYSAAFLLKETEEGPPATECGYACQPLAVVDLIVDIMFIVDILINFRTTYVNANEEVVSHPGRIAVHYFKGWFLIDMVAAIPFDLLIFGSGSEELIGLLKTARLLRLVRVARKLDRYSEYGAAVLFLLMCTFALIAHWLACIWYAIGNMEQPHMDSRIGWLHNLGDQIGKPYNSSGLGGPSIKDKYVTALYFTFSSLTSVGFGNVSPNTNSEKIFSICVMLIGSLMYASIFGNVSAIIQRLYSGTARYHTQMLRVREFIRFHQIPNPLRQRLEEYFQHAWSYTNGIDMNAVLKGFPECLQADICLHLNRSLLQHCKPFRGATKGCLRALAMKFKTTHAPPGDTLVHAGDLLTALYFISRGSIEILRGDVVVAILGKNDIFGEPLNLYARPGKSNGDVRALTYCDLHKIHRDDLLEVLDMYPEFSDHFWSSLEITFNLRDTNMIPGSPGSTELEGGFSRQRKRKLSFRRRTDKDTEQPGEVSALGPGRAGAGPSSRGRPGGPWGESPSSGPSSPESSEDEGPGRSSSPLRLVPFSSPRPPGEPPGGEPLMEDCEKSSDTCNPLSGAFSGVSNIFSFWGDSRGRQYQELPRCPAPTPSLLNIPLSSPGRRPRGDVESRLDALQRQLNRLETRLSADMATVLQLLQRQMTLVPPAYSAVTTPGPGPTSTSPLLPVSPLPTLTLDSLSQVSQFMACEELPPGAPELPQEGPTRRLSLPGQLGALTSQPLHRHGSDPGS

SMILES | hERG current change (%, negative = inhibition) at 1uM
Cc1ccc(S(=O)(=O)NCC2CCC(C(=O)NCCCN3CCCC3=O)CC2)cc1 (stereo not shown) | 11.2%
COc1ccc(-c2nc3cc(C)ccn3c2NCC2CCCO2)cc1OC.Cl (stereo not shown) | -55.3%
CC(=O)Nc1ccc(S(=O)(=O)Nc2ccc(S(=O)(=O)Nc3ncccn3)cc2)cc1 | 8.81%
O=C(OCCN1C(=O)c2ccccc2C1=O)c1cccs1 | 11.9%
CCOc1ccc(NC(=O)CN2CCN(C3c4ccccc4-c4ccccc43)CC2)cc1 | -25.5%
COCCOC(=O)c1c(NC(=O)CNc2ccc(C)c(F)c2)sc(C(N)=O)c1C | 11%
CC[n+]1ccccc1/C=C/Nc1ccccc1.[I-] | -5.67%
COc1ccccc1N1CCN(C(=O)CCN2C(=O)c3cccc4cccc(c34)C2=O)CC1 | 9.15%
CCN(CC)CCCN(C(C)=O)c1nc(-c2cc(OC)ccc2OC)cs1.Cl | -51%
Cc1ccc2[nH]c3c(=O)n(CCCN4CCN(C)CC4)cnc3c2c1 | -12.6%
O=C(Nc1ccnn1C1CCN(Cc2cccc(O)c2)CC1)C1CCCC1 | -14.2%
CCC(C)C1C(C#N)=C(N)Oc2n[nH]c(C)c21 (stereo not shown) | 14.1%
COc1ccc([N+](=O)[O-])cc1NS(=O)(=O)c1ccc(Cl)c(C(=O)Nc2sc3c(c2C#N)CCCCC3)c1 | 17.4%
CCOC(=O)c1nc2cc3n(c(CC(C)C)c-2c1C)CC(C)=C3C.Cl | -54.2%
CCN(CC(=O)Nc1c(C(=O)OC)[nH]c2ccccc12)c1ccc2c(c1)OCO2 | 12.1%
CCOc1ccc(C(C)=O)cc1CN1C(=O)NC2(CCCCCC2)C1=O | 13.5%
c1ccc(Cc2noc(CN3CCCN(C4Cc5ccccc5C4)CC3)n2)cc1 | -66%
CC(=O)Nc1ccc(C(=O)NC2CCCC2)cc1 | 6.35%
CNC(=O)c1ccccc1NC(=O)c1ccc(C)c(S(=O)(=O)N2CCCCC2)c1 | -2.21%
N=c1c(C(=O)NCC2CCCO2)cc2c(=O)n3ccccc3nc2n1Cc1ccc(F)cc1 (stereo not shown) | -82.7%
Cc1ccc(C(=O)N2NC(c3ccc(F)cc3)C3C(=O)N(c4ccc(C)c(C)c4)C(=O)C32)cc1 (stereo not shown) | 10.6%
Cc1ccc2nc3nc(NCC4CCCO4)c(C(=O)NC4CCCCC4)cc3c(=O)n2c1 (stereo not shown) | -76.8%

SMILES | hERG current change (%, negative = inhibition) at 1uM
COc1ccc(-c2cc3ccc(OCC(=O)NCC4CCC(C(=O)O)CC4)cc3oc2=O)cc1 (stereo not shown) | 5.49%
CCn1cc(Cl)c(C(=O)Nc2nc3ccccc3n2CCN2CCCCC2)n1 | -51.8%
CCN1CCS/C1=C/C=C/C1=[N+](CC)CCS1.[I-] | 3.64%
CCOC(=O)c1c(CSc2ccsc2)n(C)c2cc(Br)c(O)c(CN(C)C)c12.Cl | -88.5%
Cc1ccnc(NS(=O)(=O)c2cccs2)c1 | 12.9%
CCN1CCN(CC(=O)Nc2cc(C(F)(F)F)ccc2OCCOC)CC1.O=C(O)C(=O)O | -70.9%
COC(=O)C1CCN(C(=O)/C=C/c2ccccc2)CC1 | 11.1%
Cc1ccc2c(c1)N(C(=O)CCC(=O)NCc1cccnc1)CCO2 | -4.63%
O=C(Cn1cc2c(n1)CCCCC2)N1CCCCC1 | 9.12%
O=C(NCCc1ccccn1)C1CC(=O)N(Cc2ccccc2Cl)C1 (stereo not shown) | 4.09%
CC(C)(C)OC(=O)NCCCCCc1nnc(SCC(=O)Nc2cccc(Cl)c2)o1 | -1.82%
COc1ccc(NC(=O)CCn2ccnc2)c(OC)c1 | 9.53%
COc1ccc(CCNC(=O)CO/N=C/c2cc3c(cc2Br)OCO3)cc1OC | 14.5%
CC1CCC(C(C)C)C(OC(=O)C[n+]2cc(-c3ccc(Cl)cc3)n3c2CCC3)C1.[Cl-] (stereo not shown) | -25.6%
COc1ccccc1C(=O)NCC(=O)NC(C)c1ccc(-n2ccnc2)cc1 (stereo not shown) | -2.86%
CCc1ccc2c(CN3CCOCC3)cc(=O)oc2c1 | -4.5%
Cc1ccc(C(=O)N/C(=C\c2ccc(Cl)cc2)C(=O)NCCN2CCOCC2)cc1 | -70.6%
Cc1ccccc1OCC(=O)OCC(=O)c1ccc[nH]1 | 10.2%
Cc1ccc(C(=O)N/C(=C/c2ccccc2F)C(=O)NCCCn2ccnc2)cc1 | -22.5%
Cc1cccc(OC(=O)NCCOC(=O)N(O)c2ccc(Cl)cc2)c1 | 1.04%
NS(=O)(=O)c1ccc(CNC(=O)c2cc(-c3cccnc3)nc3ccccc23)cc1 | 14.6%
COc1ccc(CNCC(O)(c2ccccc2)c2ccc(F)cc2)cc1 (stereo not shown) | -45.9%

SMILES | hERG current change (%, negative = inhibition) at 1uM
c1ccc2c(N3CCCCC3)nc(N3CCCCC3)nc2c1 | -3.29%
Cc1c(C(=O)N(C)Cc2ccccc2)oc2ccc(S(=O)(=O)N3CCCC3)cc12 | -0.449%
COc1ccc(OCc2nnc(SCc3ccc(C(=O)O)cc3)o2)cc1 | 16.6%
CCOCCCNC(=O)c1cn(CC)c2ccc(S(=O)(=O)N(C)C3CCCCC3)cc2c1=O | 11.3%
COc1ccc(S(=O)(=O)N2CCN(C3CCN(Cc4ccccc4)CC3)CC2)cc1 | -15.6%
COc1ccc(CN2CCN(CCCc3ccccc3)C(CCO)C2)c(OC)c1 (stereo not shown) | -39.7%
Cc1cccc(CN2C3=NCCCN3c3ccccc32)c1.Cl | -16.9%
COc1cccc(N2CCN(CC(=O)C34CC5CC(CC(C5)C3)C4)CC2)c1 | 14%
Cc1c(C(C)(C)C)s/c(=N/S(=O)(=O)c2ccccc2)n1C | 12.6%
CCOc1ccc(C(=O)Nc2c(C(=O)N3CCC(N4CCCCC4)CC3)oc3ccccc23)cc1 | -82%
OCCNc1c2c(nc3ccccc13)CCCC2 | -15.9%
CCn1c(=N)n(CCOc2ccc(OC)cc2)c2ccccc21 | -25.5%
COC(=O)c1ccc2c(c1)C(C)(C)C(/C=C/c1ccccc1O)=[N+]2C.[I-] | -7.78%
CCOc1ccc2nc(N3CCCC(C(=O)NCCCN4CCCCC4)C3)sc2c1 (stereo not shown) | -11.7%
CC(NC(=O)Cc1ccccc1)c1cc2c(cc1Br)OCCCO2 (stereo not shown) | 6.49%
Cc1nnc(NC(=O)CN2C(=O)c3ccccc3S2(=O)=O)s1 | 7.28%
COc1ccc(C(=O)Nc2nc3ccccc3[nH]2)cc1 | 20.6%
O=C(CSc1nnc(-c2ccco2)n1Cc1ccccc1)NC(=O)NCc1ccco1 | -15.6%
CC(=O)Nc1cccc(N2CCCC2=O)c1 | 4.99%
O=C(Nc1ccc2c(c1)OCO2)C1CC(=O)N(CCc2ccccc2)C1 (stereo not shown) | 4.44%
COc1cccc(CNC(=O)CCC2CCCN(c3cc(C)nc(N(C)C)n3)C2)c1 (stereo not shown) | -27.7%
COc1ccc(C(=O)C2CCN(C(=O)c3ccc(OC)cc3)CC2)cc1 | -76%

SMILES | hERG current change (%, negative = inhibition) at 1uM
COc1ccc(CNC(=O)CSc2n[nH]c(N)n2)cc1 | 14.9%
CCOC(=O)Cc1nnc(-c2ccccc2)o1 | 5.78%
COc1ccc(OCc2cc(C(=O)N(C)CC3CCCCO3)no2)c(Cl)c1 (stereo not shown) | -1.77%
O=c1[nH]c2ccccc2nc1-c1c[nH]c2ccccc12 | 17.9%
COc1ccc(/C=N/NC(=O)c2cc(OC)c(OC)c(OC)c2)cc1CN1CCc2cc(OC)c(OC)cc2C1C (stereo not shown) | -21.9%
O=C(c1ccc(-c2cccc(C(F)(F)F)c2)o1)N1CCCCCCC1 | 5.25%
O=C(NNc1c(Cl)cccc1Cl)C1CCC1 | 13.3%
CN(C)Cc1c(O)ccc2occ(C(=O)c3ccc(F)cc3)c12 | -57.5%
Cc1ccc2c(c1)nnn2C1CCN(CC(=O)N2CCN(c3ccc(F)cc3)CC2)CC1 | -52.5%
O=c1ccc2cc3c([nH]c4ccc(Br)cc43)oc-2c1O | 4.16%
Cc1ccc(Cl)cc1NC(=O)C1CCCN(S(C)(=O)=O)C1 (stereo not shown) | 7.81%
COc1ccc(C(=O)NNC(=O)C(=O)NC2CCCCC2)cc1 | 4.11%
Cc1ccc2c(c1)NC(=O)C(CC(=O)NCCCN1CCCC1)O2 (stereo not shown) | 12.4%
CCCc1cc(=O)oc2cc(C)cc(OCC(=O)NCCCn3ccnc3)c12 | -66.7%
O=C(O)c1ccccc1-c1ccccc1C(=O)NCc1ccco1 | 13%
CCOc1ccc(C(=O)C[n+]2ccc(C(=O)NCc3ccccc3)cc2)cc1.[Br-] | 4.11%
Cc1cc(C=C(C#N)C#N)ccc1N1CCCC1 | -68.6%
C[C@H](NC(=O)c1nc[nH]c1C(=O)N[C@@H](Cc1ccccc1)C(=O)OCc1ccccc1)C(=O)OC(C)(C)C | 10.7%
Cc1cccnc1CN1CCN(Cc2nc(Cc3cccc(F)c3)no2)CC1 | 6.2%
